From ChEMBL document CHEMBL3988442, “University of Dundee, Small-Polar-MMV Screening Library” (2021)
Among all 38,000 compounds or so, about 1,200 (3.2%) showed an effect of 50% or more. The median lay at about -58%. This excerpt belongs to a sample that is enriched for strong results.

Each compound was assayed on Plasmodium falciparum (assay: Calibr Malaria Delayed Death Assay SOP). Details: concentration 4.99e-06 (unit not given; other assays of the set use mol/L).
Type: functional, organism-based
Design: scale not given: in the data most compounds retested in dose-response had high values

Structure (SMILES)	Percent Effect [%]
COc1ccc(C(NCc2cccc(O)c2)C2CC2)cc1 (stereo not drawn)	83.32
CC(C)Oc1ccc(CNC(=O)c2cc(C(N)=O)cs2)cc1F	-80.32
C[C@H]1C[C@@H]2CCN(C(=O)c3cnccn3)C[C@H]2O1	-123.8
Cc1cc(CN(C)CC2CCCN(CCc3ccc(Cl)cc3)C2)[nH]n1 (stereo not drawn)	-73.95
O=C(NC1CCS(=O)(=O)C1)c1cc(Sc2ncccn2)ccn1 (stereo not drawn)	-115.2
O=S(=O)(NCC1(c2cccs2)CCOCC1)c1ccc2c(c1)OCCO2	-63.38
O=C(NCCc1cccc(F)c1)c1nc2c(s1)CCCN2C(=O)C1CC1	-105
COc1cccc(CN2CCCC2Cn2nc(C)nc2C)c1 (stereo not drawn)	-44.63
CCc1cnc(C)nc1NCCN1CCCCCC1	42.39
CC1(C)CN(Cc2c[nH]c(CC3CCCC3)n2)CC[C@]1(C)O	-34.05
COc1ccc(O[C@H]2COCCN(Cc3c[nH]c4ccccc34)C2)cc1	-21.41
CN(C)[C@@H]1CO[C@H](CNC(=O)Nc2ccccc2)[C@H]1O	-62.35
CCOCC1CN(C(=O)c2cnccn2)Cc2cnn(CC3CC3)c21.O=C(O)C(F)(F)F (stereo not drawn)	-137.9
c1ccc2c3c([nH]c2c1)CN(Cc1cc2n(n1)CCNC2)CC3	44.64
Cc1ccc(CN2CC[C@H]3CO[C@H](CN(C)Cc4ccco4)[C@H]3C2)s1.O=C(O)C(F)(F)F.O=C(O)C(F)(F)F	57.63
Cc1cc(F)c(S(=O)(=O)Nc2ccn(CCC#N)n2)cc1F	-82.35
Cl.Cl.O=C([C@H]1CCCN1)N1CC2(CCNCC2)c2cc(Cl)ccc21	58.74
Cc1nc(N(C)C)nc2c1COCC21CCN(C(=O)C2CC2)C1 (stereo not drawn)	-124.4
O=C(NCCn1ccnc1)c1ccn(-c2ccc(F)cc2)n1	-157.5
O=C(CCO)N1CCC2(CCc3ccc(-c4ccoc4)cc32)CC1	-85.78
Oc1ccccc1CN1CCCCCC1c1cccs1 (stereo not drawn)	-50.57
COc1cccc(C(=O)N2CCCC(CNS(C)(=O)=O)C2)c1 (stereo not drawn)	-46.69
CN1CCN(c2ccc(F)cc2C(N)=O)CC1	-109.6
Cc1nc(C)c2c(n1)CCN(Cc1ccco1)CC2	-20.07
O=C(Cc1ccc2c(c1)OCCO2)NC1CCCC1	-102.8
CCCn1ncc(-c2ccnc(NC3CC(C)(C)NC(C)(C)C3)n2)c1C	66.75

Structure (SMILES)	Percent Effect [%]
N#Cc1ccc(N2CCC3(CCC(=O)N3Cc3ccncc3)CC2)nc1.O=C(O)C(F)(F)F.O=C(O)C(F)(F)F	-114.1
CC(C)CC(CO)NS(=O)(=O)Cc1ccon1 (stereo not drawn)	-57.79
CN(C)CC1CSCCCN1S(=O)(=O)c1ccc(C(F)(F)F)cc1 (stereo not drawn)	60.28
Cc1nn(C)c2ncc(NC(=O)N3CCCCCC3)cc12	-40.12
Cc1cc(CNC(=O)NCc2ccccc2N2CCOCC2)no1	-32.16
CNC(=O)c1ccc2c(c1)C1(CCN(CC3CC3)CC1)C(=O)N2.O=C(O)C(F)(F)F	-45
CCCC(C)NCc1cccnc1N1CCN(c2ccccn2)CC1 (stereo not drawn)	51.12
CC(C)N1CC[C@H]2[C@H](C[C@@H](Cn3cccn3)N2c2nccs2)C1.O=C(O)C(F)(F)F.O=C(O)C(F)(F)F.O=C(O)C(F)(F)F	65
NC(CC1CCCC1)c1ccc(Oc2ccccc2)cc1 (stereo not drawn)	80.17
O=C(O)C1(Cc2ccccc2F)CCCN(c2ncnc3[nH]ccc23)C1 (stereo not drawn)	-54.27
CC(=O)N1CCC2(CCN(Cc3cccc(F)c3)CC2)CC1.O=C(O)C(F)(F)F	-62.85
Cc1cccc(NC(=O)N2CCn3cnc(COCC4CC4)c3C2)c1	-185.1
CCOC(=O)c1cnn(-c2cc(Oc3ccccc3C)ncn2)c1N	-71.43
COc1ccc(C(C)CCNC2CCN(c3ccccn3)CC2)cc1 (stereo not drawn)	67.25
CCn1cc(CNCC(c2ccc(C)s2)N2CCOCC2)cn1 (stereo not drawn)	64.77
CCC[C@@H]1CN(C(=O)c2ccccc2-c2ccccc2)C[C@H]1N(C)C	18.3
Cc1c(F)cc(C(=O)O)cc1S(=O)(=O)Nc1ccc(F)c(C#N)c1	-35.67
c1ccc(-c2nc(CNC3CCc4ncnn4C3)no2)cc1 (stereo not drawn)	-138.7
Cn1ccc(CN2CCC(c3ccccc3)CC2)cc1=O	20.97
Cc1ccc(CN(CCN(C)C)C(=O)Cc2cn3ccccc3n2)o1	-71.99
CC1CCN(C(=O)CN(Cc2ccco2)C2CC2)CC1	-121
Cc1ccccc1CN1CCC(CNC(=O)Cn2cncn2)CC1	1.836
Cc1cccc(NC(=O)[C@@H]2CCCN2Cc2nc(C)c(C)o2)n1	-28.43
Cn1ccnc1CCNC(=O)C1CCCN(Cc2cccc(F)c2)C1 (stereo not drawn)	58.15
CCc1cc(=O)[nH]c(-c2ccc(NC(CO)CC(C)C)nc2)n1 (stereo not drawn)	-171.9
COc1ccc(CNc2nc(N3CCOCC3)ns2)cc1	-61.76

Structure (SMILES)	Percent Effect [%]
CCOc1cccc(C(=O)N(CCC#N)Cc2ccccn2)c1	-89.54
COc1ccc(Cn2c(Cc3c(C)n[nH]c3C)n[nH]c2=O)cc1	-40.64
CN(C)C(=O)CC1CC2(CCN(Cc3ccco3)CC2)c2ccccc21.O=C(O)C(F)(F)F (stereo not drawn)	24.78
O=C(NCCN1CCC(c2cccs2)CC1)Nc1cccs1	62.79
COCCC1(C(=O)O)CCCN(C(=O)c2cc(F)ccc2OC)C1 (stereo not drawn)	-162.1
COc1ccccc1OC1CCN(Cc2ccc(N(C)C)nc2)CC1	-79.91
COCCNC(=O)NCCc1cccc(OC)c1O	-51.73
CN(C)[C@@H]1CCN(C(=O)c2ccccn2)[C@H]1Cc1ccncc1	-71
CC(=O)Nc1ccc(SCCCC(=O)NCC2CCCO2)nn1 (stereo not drawn)	-99.67
CCOc1ccnc(N2CCCN(c3nc(C4CC4)ns3)CC2)n1	50.17
COCC1c2c(cnn2CC2CC2)CCN1Cc1cc(C)on1.O=C(O)C(F)(F)F.O=C(O)C(F)(F)F (stereo not drawn)	-52.73
Cc1ccc(C(=O)Nc2nnc(C(C)C)s2)c(-n2cnnn2)c1C	-117.2
CC(C)C1SCC(=O)Nc2c1cnn2-c1ccc(Cl)cc1F (stereo not drawn)	-28.94
Clc1ccc(C2(NCc3noc(C4CC4)n3)CCOCC2)cc1	-1.957
NC(=O)C1CCCN1Cc1nccn1CC(F)(F)F (stereo not drawn)	-38.81
Cc1nn2c(-c3cnn(C)c3)nnc2s1	-96.58
CC(C)(C)c1nccc(C2(c3ccccc3Cl)CCNCC2)n1	75.06
NS(=O)(=O)c1ccc(NCc2ccccc2F)cc1C(F)(F)F	-7.015
COCCN1CCN(Cc2c(C)noc2C)Cc2ccc(C)nc21.O=C(O)C(F)(F)F.O=C(O)C(F)(F)F	-62.13
Cc1cccc(NC(=O)c2cccc(OCc3nnnn3C)c2)n1	80.42
O=C(O)C(F)(F)F.c1cncc(CN2C[C@H]3CCC[C@@H](CNc4cnccn4)[C@H]3C2)c1	-3.57
Cc1n[nH]c(C)c1-c1cc(-c2cccc(O)c2)nc(N)c1C#N	-75.89
O=C(c1cncc(NCC2COc3ccccc3C2)n1)N1CCCC1 (stereo not drawn)	-147.2
Cc1ncc2c(n1)CN(Cc1nc3ccccc3o1)CC2	-59.98
CC(C)c1cc(Br)ccc1NC(=O)NC(C)(CO)CO	-72.51
COCCCN(C)C1CCCN(Cc2noc(C3CC3)n2)C1 (stereo not drawn)	-38.52

Structure (SMILES)	Percent Effect [%]
Cc1nc2c(c(N3CCC(CCn4cccn4)CC3)n1)CCNCC2	39.53
COc1cc2c(cc1CNC(=O)C(C)n1ccnc1C(C)C)OCCO2 (stereo not drawn)	8.922
CC(=O)N1C[C@H](NS(=O)(=O)c2cccc(Cl)c2)[C@@H](C(C)C)C1	-122
NC(=O)C1CCN(C(=O)c2ccc(Sc3ccccn3)cc2)CC1	-20.82
COc1c(C)cnc(CNC(=O)c2cnc3onc(C)c3c2)c1C	-29.67
COc1cccc(N2C(=O)CC3(CCNCC3)C2=O)c1.Cl	-133.6
c1cnc(N2CCCC3(CCN(Cc4ccsc4)C3)C2)nc1 (stereo not drawn)	66.41
Nc1nc2c(c(NCc3cnc4c(c3)CCC4)n1)CCNC2	-34.51
NC(=O)C1CCN(c2ccc(C(=O)N3CCc4ccccc43)cn2)C1 (stereo not drawn)	-37.49
CC(=O)N(C)Cc1ccccc1NC(=O)c1ccccc1C	-129.3
CC(C)n1nc(CN(C)C)c2c1CN(CC1CC1)CC2.O=C(O)C(F)(F)F.O=C(O)C(F)(F)F	-96.94
Cc1ncc(CNCCO)c2cc(C(=O)c3ccc(Br)cc3)oc12.Cl	88.87
CC(C)N1C(=O)C2(CCN(C)CC2)c2cc(F)ccc21.Cl	-16.08
Cl.O=C(C1CC1)N1CCc2ccccc2C12CCNCC2	-61.72
Cc1ccc(C2(CN(C)Cc3snnc3C)CCNCC2)nc1	-24.27
O=C(O)C(F)(F)F.O=S(=O)(c1cccs1)N1Cc2nc(CN3CCCC3)oc2C1	-93.44
CNC(=O)CN1CCC(NC2CSCCc3ccccc32)CC1 (stereo not drawn)	-108
CC(c1cccnc1)N(C)S(C)(=O)=O (stereo not drawn)	-49.62
Cc1nc(N2CCCC2)nc2c1CCN(C(=O)N(C)C)CC2	-58.26
O=C(c1cc(F)cc(Cl)c1)N1C[C@@H]2CC[C@H](C1)N(Cc1ccccc1)C2	-134.7
Cn1ccnc1SCCNC1CCN(c2nc3ccccc3s2)CC1	58.02
COC(=O)CN(C)Cc1cc(Br)cs1	-75.79
COc1c(C)cnc(CN2CCOC(Cn3cc(C)cn3)C2)c1C (stereo not drawn)	-74.84
CC(C)Cn1c(=O)n(CCn2cc(Cl)cn2)c2cc(C(=O)O)cnc21	-13.68
O=C(Nc1ccccn1)C1CCN(Cc2cc3c(cc2O)OCO3)CC1	-119.6
